Reference: PubChem BioAssay AID720690 (Broad Institute, 2013)
Measured potencies and affinities stand elsewhere. Active and inactive are the calls of the source.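 How the source made its calls: active means every repeat run showing a signal drop whose fitted half-maximal concentration is at most twice the top tested concentration; inconclusive means repeat runs disagree, or flat partial drop, or poor fit; inactive means the rest.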

Experiment: general mammalian cell viability loss – activator set, cherry-pick, cytotoxicity control for miR-122 modulator project, dose response (AID 720690);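 further: 0% = neutral control wells and -100% = MG132 cytotoxic control wells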
Conditions: HEK293T viability, CellTiter-Glo luminescence, 48 h; series mostly up to 26 µM; activity change, negative = cytotoxicity: at the top concentration

SMILES	activity change, negative = cytotoxicity
Cc1[nH]c(=O)c(C#N)cc1-c1ccccc1	-8.29% (inactive)
C/C=C/c1ccc([C@@H]2[C@@H](CO)N[C@@H]2CN(CC(C)C)C(=O)c2ccccn2)cc1	-19.5% (inactive)
COCC(=O)N(C)C[C@H]1Oc2cc(-c3ccccc3F)ccc2S(=O)(=O)N([C@@H](C)CO)C[C@H]1C	-7.98% (inactive)
CCC(=O)N1[C@H](CO)[C@@H](c2ccccc2)[C@@H]1CN(CC)C(=O)c1cccc(F)c1	-9.04% (inactive)
CNC(=O)C[C@@H]1CC[C@@H]2[C@@H](COc3ccc(NC(=O)Nc4ccc(F)c(F)c4)cc3C(=O)N2C)O1	15.3% (inactive)
CN(C[C@H]1N[C@@H](CO)[C@H]1c1ccc(-c2ccccc2)cc1)C(=O)C1CCC1	-13.6% (inactive)
CN(C)CCCNC(=O)C[C@H]1CC[C@H]2[C@H](COc3ccc(NS(C)(=O)=O)cc3C(=O)N2C)O1	-23.2% [at 23.5 µM] (inactive)
COc1cccc(COc2cc3ccccc3nc2C)c1	-37.7% (inactive)
COc1ccc(N2CCN(C(=O)CSc3nnc(CNc4ccccc4)o3)CC2)cc1	-20.4% (inactive)
Cc1cccc(NC(=O)C[C@H]2CC[C@H]3[C@@H](COc4ccc(NC(=O)NC(C)C)cc4C(=O)N3C)O2)c1	9.81% (inactive)
CCn1nnnc1SCC(=O)Nc1nnc(C(C)C)s1	10.6% (inactive)
COCC(=O)Nc1ccc2c(c1)C(=O)N(C)[C@@H]1CC[C@H](CC(=O)NCCCN(C)C)O[C@H]1CO2	-12.7% (inactive)
CC(C)NC(=O)Nc1ccc2c(c1)C(=O)N(C)[C@H]1CC[C@H](CC(=O)NCC(F)(F)F)O[C@H]1CO2	12.3% (inactive)
CNC(=O)C[C@@H]1CC[C@@H]2[C@H](COc3ccc(NC(=O)c4cccc(OC)c4)cc3C(=O)N2C)O1	4.45% (inactive)
CCN(C[C@@H]1[C@@H](c2ccccc2)[C@@H](CO)N1C(=O)COC)S(C)(=O)=O	-8.83% [at 23.5 µM] (inactive)
CCN(C[C@@H]1[C@@H](c2ccc(C3=CCCCC3)cc2)[C@@H](CO)N1CC1CC1)C(C)=O	-22.1% (inactive)
COCC(=O)N(C[C@@H]1[C@@H](c2ccccc2)[C@H](CO)N1C(=O)NC(C)C)C(C)C	2.09% (inactive)
CN1CCN(c2ccc(Cl)cc2NC(=O)c2ccc(S(=O)(=O)N3CCCCCC3)cc2)CC1	-2.63% (inactive)
CCCNC(=O)C[C@@H]1CC[C@@H]2[C@H](COc3ccc(NC(=O)Nc4ccccc4F)cc3C(=O)N2C)O1	2.78% (inactive)
Cc1ccc(NCC(=O)c2ccccc2)cc1Cl	21.2% (inactive)

SMILES	activity change, negative = cytotoxicity
CCNC(=O)Nc1ccc2c(c1)C(=O)N(C)[C@H]1CC[C@H](CC(=O)Nc3cccc(F)c3)O[C@@H]1CO2	-2.47% (inactive)
CN1C(=O)c2cc(NC(=O)c3cccc(F)c3)ccc2OC[C@@H]2O[C@@H](CC(=O)NC3CCC3)CC[C@@H]21	-15.9% (inactive)
CCNC(=O)C[C@H]1CC[C@H]2[C@H](COc3ccc(NC(=O)Nc4cccc(OC)c4)cc3C(=O)N2C)O1	-2.63% [at 23.5 µM] (inactive)
CCCC#Cc1ccc2c(c1)O[C@H](CN(C)C(=O)COC)[C@H](C)CN([C@@H](C)CO)S2(=O)=O	-6.09% (inactive)
CCNC(=O)C[C@@H]1CC[C@H]2[C@@H](COc3ccc(NC(=O)Nc4ccc(F)cc4)cc3C(=O)N2C)O1	-8.16% (inactive)
C[C@@H]1CN([C@H](C)CO)S(=O)(=O)c2ccc(/C=C/c3ccccc3)cc2O[C@@H]1CN(C)C(=O)c1cccnc1	-30% (inactive)
CO[C@H]1CN(C)C(=O)c2cc(NC(C)=O)ccc2OC[C@@H](C)N(C(=O)c2ccccn2)C[C@H]1C	-7.67% (inactive)
CC(C)C(=O)Nc1ccc2c(c1)C(=O)N(C)[C@H]1CC[C@H](CC(=O)NCCc3ccccc3)O[C@H]1CO2	-2.16% (inactive)
CN(C)CCCNC(=O)C[C@H]1CC[C@H]2[C@@H](COc3ccc(NC(=O)c4ccccc4F)cc3C(=O)N2C)O1	3.67% (inactive)
COC(=O)C[C@@H]1CC[C@@H]2[C@H](COc3ccc(NS(=O)(=O)c4ccc(F)cc4)cc3C(=O)N2C)O1	-7.83% (inactive)
CCNC(=O)Nc1ccc2c(c1)C(=O)N(C)[C@H]1CC[C@H](CC(=O)NCc3ccccc3F)O[C@H]1CO2	-5.41% (inactive)
CCOc1cc(C(=O)NC(C)COC)cc(OCC)c1OCC (centres undefined)	0.828% (inactive)
COCCNC(=O)C[C@H]1CC[C@@H]2[C@@H](COc3ccc(NS(=O)(=O)c4ccc(Cl)cc4)cc3C(=O)N2C)O1	-14.5% (inactive)
COc1ccc2[nH]c(C(=O)O)c(NS(=O)(=O)c3ccc(Cl)s3)c2c1	-13.1% (inactive)
CCCC(=O)Nc1ccc2c(c1)C(=O)N(C)[C@@H]1CC[C@H](CC(=O)N3CCc4ccccc4C3)O[C@H]1CO2	-5.47% (inactive)
C/C=C/c1ccc2c(c1)O[C@H](CN(C)C(=O)c1cnccn1)[C@H](C)CN([C@H](C)CO)S2(=O)=O	8.36% (inactive)
Cc1cc(C)cc(NC(=O)Nc2ccc3c(c2)C(=O)N(C)[C@@H]2CC[C@H](CC(=O)O)O[C@@H]2CO3)c1	5.14% (inactive)
CCN(C[C@H]1N[C@@H](CO)[C@@H]1c1ccc(C2=CCCC2)cc1)C(=O)c1ccncc1	-36.7% (inactive)
CNC(=O)C[C@H]1CC[C@H]2[C@@H](COc3ccc(NC(=O)C(C)C)cc3C(=O)N2C)O1	-14.9% (inactive)
